Source: PubChem BioAssay (NCATS)
Results filed as inconclusive are left out. Calls of active or inactive are those of the source. Unless noted, calls follow the shape of the dose curve; as a rule, active = well fitted curve in the direction sought with a large enough effect; inconclusive = small, poorly fitted or top-dose-only effect, or another doubt; inactive = no such curve, though single readings can be large; an effect the other way counts as inactive or inconclusive.

Legend:
[1] = molecular target: Transient receptor potential cation channel subfamily V member 1 (Homo sapiens) (UniProt Q8NER1); assay: HTS Assay for Compounds that Act as Enhancers of the Vanilloid Receptor 1 (AID 488979)
Method in brief: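 TRPV1-expressing cells loaded with Fluo-8 calcium dye; compounds added and calcium influx read kinetically for 3 min (agonist phase), then capsaicin at EC20 added and read 2 min more for enhancement. Fluorescence ex 480/em 520 nm.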

[2] = molecular target: ATP-dependent 6-phosphofructokinase (Trypanosoma brucei brucei) (UniProt O15648); assay: qHTS Assay to Find Inhibitors of T. brucei phosphofructokinase: hit validation (AID 492961);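 also: luminescence reports ADP formed as PFK phosphorylates fructose-6-phosphate with ATP; series mostly up to about 51 µM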
Method in brief: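 PFK 1.25 nM, F6P 0.5 mM, ATP 0.1 mM, MgCl2 5 mM, 0.1 M TEA pH 8.0, Tween20 0.01%, BSA 0.1%; 45 min RT. ADP-Glo two-step detection, luminescence. qHTS titration; curve fitting with curve-class categorization.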

[3] = molecular target: Flap endonuclease 1 (Homo sapiens) (UniProt P39748); assay: qHTS Validation Assay for the Inhibitors of Human Flap endonuclease 1 (FEN1) (AID 488816)
Method in brief: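 Steps: add FEN1 (10 nM reagent) or buffer only; pin compounds; hold 15 min at room temperature; start with substrate, 50 nM final; read at 0 and 15 min; correct, normalize and fit a four-parameter Hill curve.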

[4] = molecular target: Chromobox protein homolog 1 (Homo sapiens) (UniProt P83916); assay: qHTS Validation Assay for Inhibitors of HP1-beta Chromodomain Interactions with Methylated Histone Tails (AID 488953);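 also: loss of AlphaScreen luminescence from HP1-beta binding biotinylated H3K9me3 peptide; series mostly up to about 110 µM; nearly all actives have a fitted effect of over 50% in size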
Method in brief: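 AlphaScreen proximity signal from streptavidin donor and nickel chelate acceptor beads (final 10 ug/mL) after 30 min dark incubation. Compounds had 30 min at room temperature with preformed complex of 50 nM HP1-beta and 50 nM b-H3(1-18)K9me3 in PBS pH 7.4 with 0.01% Tween-20.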

[5] = molecular target: Methanococcus maripaludis chaperonin (MmCpn) (UniProt Q6LX38); assay: High-Throughput Screening for Modulators of Cytosolic Chaperonin Activity: MmCpn Primary Screen (AID 488978);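 also: 50 nM MmCpn enzyme hydrolysing 30 µM ATP at 37 °C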
Method in brief: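 ADP formation read by HTRF Transcreener, 665/590 nm emission after 320 nm excitation. Enzyme: archaeal chaperonin at 50 nM final; substrate ATP 30 uM final; 10 min, 37C, after 5 min compound preincubation at RT.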

[6] = molecular target: D(1A) dopamine receptor (Homo sapiens) (UniProt P21728); assay: HTS Assay for Allosteric Agonists of the Human D1 Dopamine Receptor: Primary Screen for Potentiators (AID 488982)
Method in brief: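 Tetracycline-induced HEK293 T-REx cells force-coupled to calcium signalling were incubated overnight at 30 C and dye-loaded at room temperature. Calcium flux over 180 s after compound addition flagged agonists; a further 180 s read after EC20 dopamine flagged potentiators.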

[7] = molecular target: D(1A) dopamine receptor (Homo sapiens) (UniProt P21728); assay: HTS Assay for Allosteric Agonists of the Human D1 Dopamine Receptor: Primary Screen for Antagonists (AID 488983);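 also: calcium flux response to an EC80 dopamine challenge measured with no-wash dye; nearly all actives have a fitted effect of over 65% in size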
Method in brief: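 Calcium-flux read-out in inducible HEK293 T-REx cells expressing D1, dye-loaded 30–90 min at room temperature. Kinetic reads: 180 s after compound (agonist phase), then 180 s after an EC80 dopamine challenge.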

[8] = Validation screen for small molecules that induce genotoxicity in human embryonic kidney (HEK293T) cells expressing luciferase-tagged ELG1 (AID 493106)
Method in brief: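 ELG1-luciferase reporter readout (ONE-Glo, 30 min, room temperature) after 16 hr compound treatment at 37 °C of HEK293T cells at 2,000 per well. Rising luminescence flags genotoxic stress.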

[9] = Nrf2 qHTS screen for inhibitors: Validation (AID 493153; active = well fitted inhibition curve with a large enough effect in the main read-out, with a control signal flat, not every such curve was filed as active); details: viability change: measured here: cytotoxicity max response
Method in brief: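 Concentration-response on A549 ARE_Fluc reporter cells exposed 18-24 h at 37 C, 5% CO2. Cytotoxicity read first by CellTiter-Fluor fluorescence (Ex 405/Em 525), then Nrf2 inhibition by BugLite luminescence after 15 min.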

[10] = qHTS for Inhibitors of Cell Surface uPA Generation: Validation Assay (AID 493164);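 also: RAW 264.7 macrophage cells exposed to compound for 18 h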
Method in brief: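 ATP-Lite luminescence read-out: ATP remains high when uPA activity-dependent LF translocation into the cytoplasm is blocked. RAW 264.7 cells, 18 h compound exposure at 37 C; 7-point titration, 2.45 nM to 38.3 uM final.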

Chain of D(1A) dopamine receptor (Homo sapiens) (P21728 whole entry, looked up): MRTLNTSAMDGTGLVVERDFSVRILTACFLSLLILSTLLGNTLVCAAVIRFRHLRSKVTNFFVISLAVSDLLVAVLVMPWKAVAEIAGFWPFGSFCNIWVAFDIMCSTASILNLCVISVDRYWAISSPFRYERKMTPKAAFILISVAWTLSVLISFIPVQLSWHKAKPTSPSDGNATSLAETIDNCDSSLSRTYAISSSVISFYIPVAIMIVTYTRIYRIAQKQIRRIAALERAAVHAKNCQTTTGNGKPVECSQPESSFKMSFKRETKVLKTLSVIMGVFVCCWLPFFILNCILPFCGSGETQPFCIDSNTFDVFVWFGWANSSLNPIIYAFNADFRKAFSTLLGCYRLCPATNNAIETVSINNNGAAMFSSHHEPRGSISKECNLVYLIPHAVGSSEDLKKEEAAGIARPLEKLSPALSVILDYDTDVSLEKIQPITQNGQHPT
Chain of Transient receptor potential cation channel subfamily V member 1 (Homo sapiens) (Q8NER1 whole entry, looked up): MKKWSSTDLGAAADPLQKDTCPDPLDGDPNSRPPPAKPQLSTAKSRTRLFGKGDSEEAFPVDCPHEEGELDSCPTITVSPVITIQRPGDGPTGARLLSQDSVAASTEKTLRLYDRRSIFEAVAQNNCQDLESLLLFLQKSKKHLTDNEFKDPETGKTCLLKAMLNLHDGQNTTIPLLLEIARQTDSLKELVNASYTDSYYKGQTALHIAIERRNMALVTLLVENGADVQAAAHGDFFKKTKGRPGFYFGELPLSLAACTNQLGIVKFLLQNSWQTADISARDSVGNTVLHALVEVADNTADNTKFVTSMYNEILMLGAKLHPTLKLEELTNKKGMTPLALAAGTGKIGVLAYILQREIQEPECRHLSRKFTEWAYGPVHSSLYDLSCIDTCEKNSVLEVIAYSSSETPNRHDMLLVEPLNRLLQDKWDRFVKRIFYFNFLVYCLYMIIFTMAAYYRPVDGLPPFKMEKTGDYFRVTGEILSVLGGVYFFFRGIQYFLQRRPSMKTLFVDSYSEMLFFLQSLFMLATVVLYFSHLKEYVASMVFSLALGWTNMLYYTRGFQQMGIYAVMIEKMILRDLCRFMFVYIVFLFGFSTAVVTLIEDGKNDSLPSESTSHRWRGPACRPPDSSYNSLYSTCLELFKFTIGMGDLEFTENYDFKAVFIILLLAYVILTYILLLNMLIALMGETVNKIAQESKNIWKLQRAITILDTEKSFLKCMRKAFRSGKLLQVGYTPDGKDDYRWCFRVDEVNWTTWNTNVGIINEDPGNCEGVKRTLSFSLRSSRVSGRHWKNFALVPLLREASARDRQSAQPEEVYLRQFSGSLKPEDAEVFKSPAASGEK
Chain of Flap endonuclease 1 (Homo sapiens) (P39748 whole entry, looked up): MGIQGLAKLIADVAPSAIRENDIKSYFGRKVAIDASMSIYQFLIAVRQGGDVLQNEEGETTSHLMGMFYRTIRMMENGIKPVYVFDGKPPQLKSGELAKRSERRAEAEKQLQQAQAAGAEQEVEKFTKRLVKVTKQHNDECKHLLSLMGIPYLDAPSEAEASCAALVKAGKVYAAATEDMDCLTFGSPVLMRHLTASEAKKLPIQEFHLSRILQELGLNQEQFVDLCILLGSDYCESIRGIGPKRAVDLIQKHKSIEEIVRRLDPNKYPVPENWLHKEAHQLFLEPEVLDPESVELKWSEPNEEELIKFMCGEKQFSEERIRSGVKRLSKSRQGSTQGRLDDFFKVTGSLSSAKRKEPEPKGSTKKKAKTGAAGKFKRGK
Chain of Methanococcus maripaludis chaperonin (MmCpn) (Q6LX38 1-543): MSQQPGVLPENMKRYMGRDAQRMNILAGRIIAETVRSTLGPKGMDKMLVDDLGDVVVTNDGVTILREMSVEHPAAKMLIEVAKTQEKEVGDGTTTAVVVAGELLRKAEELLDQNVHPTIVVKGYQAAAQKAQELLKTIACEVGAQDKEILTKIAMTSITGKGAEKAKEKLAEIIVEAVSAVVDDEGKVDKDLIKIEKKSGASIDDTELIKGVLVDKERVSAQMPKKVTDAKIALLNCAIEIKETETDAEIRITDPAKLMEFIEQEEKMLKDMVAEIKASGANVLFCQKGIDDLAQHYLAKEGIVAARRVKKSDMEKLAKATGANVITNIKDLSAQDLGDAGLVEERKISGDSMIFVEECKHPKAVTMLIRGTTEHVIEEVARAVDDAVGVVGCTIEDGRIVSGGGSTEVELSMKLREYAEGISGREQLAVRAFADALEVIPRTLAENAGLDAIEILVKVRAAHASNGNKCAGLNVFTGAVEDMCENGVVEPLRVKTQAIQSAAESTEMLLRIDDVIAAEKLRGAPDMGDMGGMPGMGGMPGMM
Chain of ATP-dependent 6-phosphofructokinase (Trypanosoma brucei brucei) (O15648 whole entry, looked up): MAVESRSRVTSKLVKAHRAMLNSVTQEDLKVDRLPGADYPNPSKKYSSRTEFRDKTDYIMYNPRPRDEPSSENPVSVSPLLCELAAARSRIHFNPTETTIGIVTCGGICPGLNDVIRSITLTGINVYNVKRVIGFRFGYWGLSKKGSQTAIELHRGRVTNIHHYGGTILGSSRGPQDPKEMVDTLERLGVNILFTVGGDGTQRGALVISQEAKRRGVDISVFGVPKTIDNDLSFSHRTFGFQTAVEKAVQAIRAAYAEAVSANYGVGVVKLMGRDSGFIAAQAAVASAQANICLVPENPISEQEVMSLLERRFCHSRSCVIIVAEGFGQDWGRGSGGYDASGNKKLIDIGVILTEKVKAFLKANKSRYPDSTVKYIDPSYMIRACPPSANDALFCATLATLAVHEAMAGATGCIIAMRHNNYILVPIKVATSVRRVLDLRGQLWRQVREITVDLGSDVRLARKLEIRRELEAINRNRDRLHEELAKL
Chain of Chromobox protein homolog 1 (Homo sapiens) (P83916 whole entry, looked up): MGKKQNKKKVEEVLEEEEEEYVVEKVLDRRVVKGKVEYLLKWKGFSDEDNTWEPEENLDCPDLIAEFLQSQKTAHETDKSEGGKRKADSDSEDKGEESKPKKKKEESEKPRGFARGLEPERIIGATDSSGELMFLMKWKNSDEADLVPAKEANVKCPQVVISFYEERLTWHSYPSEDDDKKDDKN

COc1cc(-c2ccc(=O)[nH]n2)ccc1OC(F)F
inactive: outcome [1] | outcome [2]

O=S1(=O)c2cccc3cccc(c23)N1CCCN1CCN(c2ccc(F)cc2)CC1
inactive: outcome [2]

CCCn1c(=O)[nH]c(=O)c2[nH]cnc21
7.08%: viability change [9]
inactive: outcome [3] | Potency [4] | outcome [5] | outcome [1] | outcome [6] | Potency [7] | outcome [8] | outcome [9] | outcome [10]

CCOC(=O)OC(C)OC1=C(C(=O)Nc2ccccn2)N(C)S(=O)(=O)c2ccccc21 (stereo not drawn)
inactive: outcome [2]

CC[C@H](C)C(=O)O[C@H]1CCC=C2C=C[C@H](C)[C@H](CC[C@@H]3C[C@@H](O)CC(=O)O3)[C@H]21
inactive: outcome [3] | Potency [4] | outcome [5] | Potency [7] | outcome [9] | outcome [10]
-16.9%: viability change [9]

Oc1ccc(O)cc1
-9.14%: viability change [9]
inactive: outcome [3] | outcome [5] | outcome [1] | outcome [6] | Potency [7] | outcome [8] | outcome [9] | outcome [10]

C[C@]12CC[C@@H]3c4ccc(O)cc4CC[C@H]3[C@@H]1CC[C@@H]2O
1.87%: viability change [9]
inactive: outcome [3] | Potency [4] | outcome [5] | outcome [1] | outcome [6] | Potency [7] | outcome [2] | outcome [8] | outcome [9] | outcome [10]

C[N+]1(CCCCC[N+]2(C)CCCC2)CCCC1
inactive: outcome [3] | Potency [4] | outcome [5] | outcome [1] | outcome [6] | Potency [7] | outcome [2] | outcome [8] | outcome [9] | outcome [10]
1.12%: viability change [9]

CC(=O)O[C@H]1C[C@@H]2CC[C@@H]3[C@H](CC[C@@]4(C)[C@H]3C[C@H]([N+]3(C)CCCCC3)[C@@H]4OC(C)=O)[C@@]2(C)C[C@@H]1[N+]1(C)CCCCC1
-0.593%: viability change [9]
inactive: outcome [3] | Potency [4] | outcome [5] | outcome [6] | Potency [7] | outcome [8] | outcome [9] | outcome [10]

O=C1c2ccccc2C(=O)C1c1ccccc1
inactive: outcome [2]

COc1ccc(CN2CCN(C(c3ccc(F)cc3)c3ccc(F)cc3)CC2)c(OC)c1OC
inactive: outcome [2]

O=C(O)c1cc2cc(Cc3cccnc3)ccc2o1
0.85%: viability change [9]
inactive: outcome [3] | Potency [4] | outcome [5] | outcome [1] | outcome [6] | Potency [7] | outcome [8] | outcome [9] | outcome [10]
